PubChem BioAssay (NCI)
About 83,000 compounds went through this panel and 20% of them were active in at least one assay; those are over-represented in the sample as a whole.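 Testing used 96-well plates and a 48-hour single-concentration exposure. Example: -40 means 40% of the starting cells died.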 Calls of active or inactive are those of the source. The calls were made as follows: active = growth percent below 10; inactive = the rest.

How the values were obtained:
Assay in all cases: NCI-60 one-dose screen, 48 h (100 = growth as untreated, 0 = no growth, -100 = all killed)
Conditions in all cases: 10 µM unless noted
HCT-15 colon = test system: HCT-15 colon
HT29 colon = test system: HT29 colon
SNB-75 CNS = test system: SNB-75 CNS
SNB-19 CNS = test system: SNB-19 CNS
U251 CNS = test system: U251 CNS
PC-3 prostate = test system: PC-3 prostate
SK-MEL-5 melanoma = test system: SK-MEL-5 melanoma
UACC-62 melanoma = test system: UACC-62 melanoma
LOX IMVI melanoma = test system: LOX IMVI melanoma
SK-MEL-28 melanoma = test system: SK-MEL-28 melanoma
SK-MEL-2 melanoma = test system: SK-MEL-2 melanoma
EKVX NSCLC = test system: EKVX NSCLC
SN12C renal = test system: SN12C renal
UO-31 renal = test system: UO-31 renal
TK-10 renal = test system: TK-10 renal
ACHN renal = test system: ACHN renal
CAKI-1 renal = test system: CAKI-1 renal
A498 renal = test system: A498 renal
CCRF-CEM leukemia = test system: CCRF-CEM leukemia
MOLT-4 leukemia = test system: MOLT-4 leukemia

Measured: growth

COc1ccc(Nc2ncc(C#N)c(NCCCNC(=O)C3CCC3)n2)cc1
inactive: HCT-15 colon 49.7% | HT29 colon 61.9% | SNB-75 CNS 58.1% | SNB-19 CNS 68.9% | U251 CNS 60.1% | PC-3 prostate 71.9% | SK-MEL-5 melanoma 92% | UACC-62 melanoma 78.1% | LOX IMVI melanoma 32.6% | SK-MEL-28 melanoma 103% | SK-MEL-2 melanoma 80.6% | EKVX NSCLC 87.3% | SN12C renal 35.3% | UO-31 renal 11.1% | TK-10 renal 41.4% | ACHN renal 48.1% | CAKI-1 renal 26.3% | A498 renal 52.8% | CCRF-CEM leukemia 45.5% | MOLT-4 leukemia 34.7%

O=C1CCCCN1c1ccc(C2=NCCCN2)cc1
inactive: HCT-15 colon 101% | HT29 colon 87.6% | SNB-75 CNS 55% | SNB-19 CNS 89.2% | U251 CNS 79.3% | PC-3 prostate 79.9% | SK-MEL-5 melanoma 97.5% | UACC-62 melanoma 90.3% | LOX IMVI melanoma 87.7% | SK-MEL-28 melanoma 91.4% | SK-MEL-2 melanoma 111% | EKVX NSCLC 97.8% | SN12C renal 92.9% | UO-31 renal 79.1% | TK-10 renal 98.8% | ACHN renal 95.7% | CAKI-1 renal 100% | A498 renal 93.7% | CCRF-CEM leukemia 116% | MOLT-4 leukemia 80%

COc1cc(-c2cc(-c3ccc(Nc4nc(Nc5ccc(Cl)cc5)nc(Nc5ccc(Cl)cc5)n4)cc3)no2)cc(OC)c1OC
inactive: HCT-15 colon 81.2% | HT29 colon 78.8% | SNB-75 CNS 74.6% | SNB-19 CNS 81.6% | U251 CNS 73.4% | PC-3 prostate 60.1% | SK-MEL-5 melanoma 61.2% | UACC-62 melanoma 82.1% | LOX IMVI melanoma 73.3% | SK-MEL-28 melanoma 88% | SK-MEL-2 melanoma 55.2% | EKVX NSCLC 67.1% | SN12C renal 106% | UO-31 renal 61.6% | TK-10 renal 108% | ACHN renal 78.9% | CAKI-1 renal 75.4% | A498 renal 68.3%
active: CCRF-CEM leukemia -5.88% | MOLT-4 leukemia -10.3%

COc1ccc(C(=O)/C=C/c2ccccc2)cc1S(N)(=O)=O
inactive: HCT-15 colon 44.1% | HT29 colon 63.6% | SNB-75 CNS 87.2% | SNB-19 CNS 40% | U251 CNS 26.2% | PC-3 prostate 74% | SK-MEL-5 melanoma 88.2% | UACC-62 melanoma 79.2% | LOX IMVI melanoma 42% | SK-MEL-28 melanoma 107% | SK-MEL-2 melanoma 89.8% | EKVX NSCLC 95.6% | SN12C renal 44.9% | UO-31 renal 54.7% | TK-10 renal 66.8% | ACHN renal 74.9% | CAKI-1 renal 82.3% | A498 renal 85.3% | CCRF-CEM leukemia 57.8% | MOLT-4 leukemia 57.5%

O=c1oc2c(cnc3ccccc32)cc1-c1cccc(Cl)c1
inactive: HCT-15 colon 101% | HT29 colon 108% | SNB-75 CNS 95.6% | SNB-19 CNS 98.5% | U251 CNS 98.2% | PC-3 prostate 97.7% | SK-MEL-5 melanoma 107% | UACC-62 melanoma 96.1% | LOX IMVI melanoma 102% | SK-MEL-28 melanoma 105% | SK-MEL-2 melanoma 118% | EKVX NSCLC 99.1% | SN12C renal 98.3% | UO-31 renal 90.4% | TK-10 renal 118% | ACHN renal 104% | CAKI-1 renal 92% | A498 renal 83.1% | CCRF-CEM leukemia 76.5% | MOLT-4 leukemia 96.3%

[N-]=[N+]=NCC1OC(n2cnc3c(NC(=O)Nc4ccccc4)ncnc32)C2OC(=O)CC12 (stereo not given)
inactive: HCT-15 colon 91.2% | HT29 colon 109% | SNB-75 CNS 93.7% | SNB-19 CNS 106% | U251 CNS 110% | PC-3 prostate 97.4% | SK-MEL-5 melanoma 106% | UACC-62 melanoma 107% | LOX IMVI melanoma 93.2% | SK-MEL-28 melanoma 118% | SK-MEL-2 melanoma 90.7% | EKVX NSCLC 104% | SN12C renal 118% | UO-31 renal 78.8% | TK-10 renal 101% | ACHN renal 101% | CAKI-1 renal 101% | A498 renal 100% | CCRF-CEM leukemia 91.7% | MOLT-4 leukemia 84.6%

O=C1OCC2=C1C(c1ccccc1)c1cc3c(cc1N2CCO)OCCO3 (stereo not given)
inactive: SNB-19 CNS 12.8% | PC-3 prostate 17.3% | UACC-62 melanoma 14.5% | LOX IMVI melanoma 34.6% | SK-MEL-28 melanoma 32.6% | SK-MEL-2 melanoma 57.3% | EKVX NSCLC 48.4% | SN12C renal 35.1% | UO-31 renal 68.4% | TK-10 renal 63.5% | ACHN renal 36.7% | CAKI-1 renal 51% | CCRF-CEM leukemia 10.5% | MOLT-4 leukemia 21.4%
active: HCT-15 colon 7.18% | HT29 colon -35.9% | SNB-75 CNS -11.2% | U251 CNS 7.86% | SK-MEL-5 melanoma 4.37% | A498 renal -21.2%
